From PubChem BioAssay
GDH-TPI counter = counter-screen for M. tuberculosis FBA inhibitors: GDH-TPI coupled enzymes. AID 588335. GDH-TPI coupled enzyme counterscreen, NADH absorbance. 360,000 tested, 1.2% active. inhibition, % at 4.8 µM; in the data active = inhibition above about 30%;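 note: 0% = DMSO wells and 100% = wells lacking the enzyme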
FBA Mtb inh = inhibits M. tuberculosis FBA enzyme. P9WQA3. purified M. tuberculosis FBA, fluorescence read-out. inhibition, % at 1 µM. 360,000 tested, 2.3% active; in the data active = inhibition above about 27%;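 note: 0% = vehicle and 100% = reference inhibitor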
Yp Topo-I inh = inhibitors of Yersinia pestis topoisomerase I; 360,000 tested, 0.064% active; activity, % at 10 µM; Y. pestis Topo-I cleavage product accumulation, plate reader; in the data active = activity above about 50%, passing the limit was not always enough
PrP 5UTR inh = inhibition of PrP 5' UTR reporter expression. 340,000 tested, 0.35% active. AID 488862. cell-based PrP 5' UTR mRNA reporter, plate reader. inhibition, % (test concentration not listed); in the data active = inhibition above about 52%; note: 0 = median of the neutral control wells
PrPC TRFRET = inhibitors of human cell surface prion protein PrPC; AID 720596; 370,000 tested, 0.43% active; TR-FRET read-out; P04156; inhibition, % at 13.8 µM; in the data active = inhibition above about 24%; note: 0% = median of the test wells and 100% = reference compound wells
Mtb hypoxia rep = Mtb hypoxia fluorescent reporter inhibition. fluorescence inhibition, % (no concentration beside the values). M. tuberculosis hypoxia-regulated fluorescent reporter, fluorescence. 300,000 tested, 0.1% active. AID 1159583; in the data active = fluorescence inhibition mostly above about 23%, no sharp cut-off; inactive = mostly below about 17%
PrPC TRFRET cf = confirmation of inhibitors of cell surface human prion protein | shares compounds with PrPC TRFRET | cell surface PrPC level, TR-FRET | 1,500 tested, 65% active | inhibition, % at 13.8 µM; in the data active = inhibition above about 25%
LD9 cytotox = counter-screen for PrPc inhibitors: cytotoxicity in LD9 cells. shares compounds with PrPC TRFRET. luminescence viability. inhibition, % at 13.8 µM. 1,500 tested, 29% active; in the data active = inhibition above about 9.5%
* = called active by the depositor; . = no result shown; + = active, no number. An excerpt weighted towards active compounds, which were near 3.8% of everything screened.

SMILES	GDH-TPI counter	FBA Mtb inh	Yp Topo-I inh	PrP 5UTR inh	PrPC TRFRET	Mtb hypoxia rep	PrPC TRFRET cf	LD9 cytotox
CC(C)(C)C(=O)c1cnc(Nc2ccccc2Cl)s1	16.4	0.6	2.7	-36.1	27.7*	7.5	36.1*	1.4
Cc1c(C(=O)NCc2ccc3c(c2)cc(C)n3C)cccc1[N+](=O)[O-]	8.6	2.2	2.8	-7.6	34.3*	7.2	7.5	-1.8
O=C(O)CSc1ccnc2cc(Cl)ccc12	20.0	-2.1	-5.5	-0.5	47.2*	-4.7	90.3*	3.9
C=CC#CC[N+]1(CC#Cc2ccccc2)CCOCC1	8.6	1.9	-4.1	-2.0	38.2*	10.9	43.9*	-5.9
CC(=NNS(=O)(=O)c1ccccc1)c1ccc(Cl)cc1	.	.	.	.	.	7.0	.	.
S=c1nc[nH]c2c1[nH]c1ccc(Cl)cc12	17.9	-0.8	3.0	-15.2	42.6*	7.7	131.5*	6.6
COC(=O)Cc1c(C)c2ccc(O)c(CNCc3ccc(OC)c(OC)c3)c2oc1=O	23.6	+	-4.8	-13.5	25.0*	-6.0	4.8	-3.1
Cc1cc(-c2cccc(Br)c2)c(C#N)c(N)n1	-3.5	16.6	1.0	-2.0	43.5*	1.1	42.5*	1.4
O=C(O)c1ccc(NC(=O)C2CC=CCC2C(=O)O)cc1 (stereo unspecified)	6.0	-0.1	-2.9	-8.7	31.4*	.	6.1	-1.4
CCc1c(C)nc(N)nc1N1N=C1SCC(N)=O	13.3	-0.9	3.7	-23.3	26.0*	3.9	25.5*	-3.0
Cn1c(=O)cc(OCCCC(=O)Nc2cc(-c3cn[nH]c3)ccn2)c2ccccc21	.	.	.	.	35.2*	.	41.3*	24.3*
CCOc1ccccc1NC(=O)Nc1ccccn1	1.6	0.1	11.7	-17.0	-5.4	-6.2	.	.
O=C(NC1CC=CCC(CC(=O)N(CCO)Cc2ccccc2)C(=O)NC(c2ccccc2)COC1=O)OCC1c2ccccc2-c2ccccc21 (stereo unspecified)	.	.	.	.	.	14.8	.	.
CCc1c(C(=O)NN=Cc2sccc2C)nnn1-c1nonc1N	.	.	.	.	.	-3.5	.	.
COC(=O)NNC(=O)COc1ccc2ccccc2c1Br	-3.0	10.4	4.1	-0.6	34.4*	7.5	49.1*	-0.7
COc1ccc(CC(=O)Nc2ccc(N3CCN(c4ccc(OC)cc4)CC3)c(C#N)c2)cc1	5.9	3.8	7.2	-0.3	24.9*	.	40.3*	12.8*
COC(=O)[C@@]12CCCN1C(c1ccc(-c3ccc(F)cc3)cc1)C1C(=O)N(C)C(=O)C12 (stereo partly specified)	.	.	.	.	.	16.1	.	.
O=C1CCC/C1=C\Nc1ccc(Cl)c([N+](=O)[O-])c1	24.9	-3.4	-5.1	-33.1	1.4	18.3	.	.
COC(=O)C1=C(C(=O)OC)C2N(Cc3ccccc3)c3ccccc3[C@@]23CC(C(=O)OC)N(C(=O)NC(C)(C)C)C3=N1 (stereo partly specified)	.	.	.	.	.	6.3	.	.
Cc1cccc(C(O)c2ncc(-c3ccc(C(F)(F)F)cc3)[nH]2)c1C (stereo unspecified)	13.7	1.0	-5.7	.	25.6*	.	18.4	0.3
O=C(NCCN1CCOCC1)c1cc(-c2ccccc2Cl)nc2ccccc12	5.6	-0.7	1.9	-17.4	-8.7	9.9	.	.
Oc1cccc(C=Nc2cccc3ccccc23)c1O	20.3	-0.1	-4.8	-13.1	-4.4	.	.	.
COc1ccccc1OCC(=O)OC/C(O)=C(\C#N)c1nc2ccccc2[nH]1	4.8	0.0	-9.3	-27.0	30.8*	-1.3	54.5*	63.8*
CNC(=O)NC(=O)CSc1nc(-c2cccs2)c(C#N)c(=O)[nH]1	-1.9	1.6	-9.0	-51.1	120.0*	12.9	123.7*	-3.4
Nc1nnn(CC(=O)NN=Cc2ccccc2Cl)n1	.	.	.	.	.	3.6	.	.
SMILES	GDH-TPI counter	FBA Mtb inh	Yp Topo-I inh	PrP 5UTR inh	PrPC TRFRET	Mtb hypoxia rep	PrPC TRFRET cf	LD9 cytotox
CC1=CCC(C(=O)O)(C(=O)NN=Cc2cccs2)C(c2ccc(F)cc2)C1 (stereo unspecified)	.	.	.	.	.	10.8	.	.
CC(=NNc1nccnc1Cl)c1ccc(O)cc1	.	.	.	.	.	5.9	.	.
CCCCNC(=O)C1CC1C(O)C(CO)NC(=O)C(Cc1ccccc1)NC(=O)OC(C)(C)C (stereo unspecified)	.	.	.	.	.	1.2	.	.
O=C(COc1ccccc1/C=C1\SC(=O)NC1=O)Nc1ccccc1	16.7	0.4	3.2	-6.1	-0.4	.	.	.
COc1ccc(C(=O)Nc2scc(-c3ccc(Cl)cc3Cl)c2C(N)=O)cc1	10.6	1.1	-5.4	-62.3	68.4*	.	33.6*	6.0
S=c1nc[nH]c2c1[nH]c1ccccc12	3.4	-6.1	-4.1	-24.2	135.3*	.	141.8*	-0.7
Cc1ccc(NC(=O)c2ccc(Cl)c(S(=O)(=O)NCc3ccco3)c2)c(O)c1	5.6	0.0	-12.8	-3.7	-0.9	-7.3	.	.
CCCNC(=O)c1cc(Cl)c(NC(=O)C2=C(C)OCCS2)cc1OC	7.3	-0.2	23.1	-27.8	26.2*	3.2	31.9*	-2.2
Cc1cc2c(nc1C)CCCN2CC(C)ON=C1C2CCn3c(=O)n(-c4ccccc4)c(=O)n3C2C(O)C2OC12 (stereo unspecified)	.	.	.	.	.	15.1	.	.
COc1ccc2sc3ccccc3c(=O)c2c1OC	11.3	1.4	-5.1	-35.2	29.0*	17.2	38.1*	-6.6
S=c1sc2c(N3CCN(Cc4ccccc4)CC3)ncnc2n1-c1ccccc1	6.0	1.6	0.2	-15.2	-2.8	.	.	.
OCCC1CC(O)C(O)[C@]2(OCCc3ccccc32)O1 (stereo partly specified)	.	.	.	.	.	-0.5	.	.
CC(C)C[C@@]12C(=O)N(c3cccc(Cl)c3)C(=O)N1C(c1ccc(F)cc1)C1C(=O)N(C3CCCCC3)C(=O)C12 (stereo partly specified)	.	.	.	.	.	2.7	.	.
COc1ccc(CCNc2ncnc3c2oc2ccccc23)cc1OC	7.9	-1.1	0.9	-17.3	26.9*	14.4	27.2*	20.2*
CC(Cc1nnn(-c2cc(C)on2)n1)=NO	.	.	.	.	.	2.5	.	.
O=C(Nc1ccc(S(=O)(=O)NCc2ccccc2)cc1)c1ccc(Br)o1	11.8	7.0	-7.3	1.4	5.8	.	.	.
O=C(Cc1cccs1)Nc1nc(-c2ccc(F)cc2F)cs1	9.9	0.0	-0.3	-12.3	26.2*	7.8	15.7	-7.3
CSc1cccc(NS(=O)(=O)c2ccc3c(c2)CCN3C(C)=O)c1	-3.0	2.2	10.0	-13.6	25.3*	-4.0	20.9	14.6*
CCCC(=O)Nc1nc2ccc(OC)cc2s1	5.6	0.3	1.1	-87.0	6.2	6.4	.	.
COc1ccc2c(C)c(C(=O)O)oc2c1	6.2	17.0	4.8	-22.9	28.5*	-3.1	30.0*	-1.3
CCN1C(=O)C2C(c3ccc(C)cc3)N3C(=O)N(c4ccc(C(F)(F)F)cc4)C(=O)[C@@]3(Cc3ccccc3)C2C1=O (stereo partly specified)	.	.	.	.	.	2.4	.	.
COc1ccc(N(C)S(=O)(=O)c2cccc(C(=O)NC3CCCCC3C)c2)cc1 (stereo unspecified)	13.4	1.6	24.8	-1.4	26.0*	6.7	12.5	-3.8
CC(C)c1ccc(NC(=O)C2CCCN(S(=O)(=O)c3ccc4c(c3)C(C)(C)C(=O)N4C)C2)cc1 (stereo unspecified)	-10.1	0.3	24.6	-3.5	78.8*	8.8	72.7*	-1.8
CN(C)c1ccc(C=NNC(=O)CNC(=O)/C=C/c2ccccc2)cc1	.	.	.	.	.	8.6	.	.
